Results published in PubChem BioAssay AID624330 (Southern Research Specialized Biocontainment Screening …, 2012).
In all, about 340,000 compounds went through this assay and about 2,100 (0.62%) were called active.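 Rule for the calls: active = first-screen hits whose inhibition reached a set limit at any dose in the follow-up dose series; inconclusive = inhibition above the set first-screen limit but never retested; inactive = the rest.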 Not all results are given here. Results with a measured potency or affinity are listed apart.

molecular target: Rac GTPase-activating protein 1 (Homo sapiens) (UniProt Q9H0H5); assay: blockers of MgcRacGAP-driven Rac1 GTP hydrolysis – biochemical, ADP Hunter fluorescence, primary and confirmatory, confirmation (AID 624330); settings: MgcRacGAP-stimulated Rac1 GTP hydrolysis, at 30 µM, stronger effect = higher value, GST-tagged Rac1 F28L mutant substrate;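 note: fluorescence reports GDP produced by GAP-driven GTP hydrolysis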
Sequence (Q9H0H5 whole entry, looked up): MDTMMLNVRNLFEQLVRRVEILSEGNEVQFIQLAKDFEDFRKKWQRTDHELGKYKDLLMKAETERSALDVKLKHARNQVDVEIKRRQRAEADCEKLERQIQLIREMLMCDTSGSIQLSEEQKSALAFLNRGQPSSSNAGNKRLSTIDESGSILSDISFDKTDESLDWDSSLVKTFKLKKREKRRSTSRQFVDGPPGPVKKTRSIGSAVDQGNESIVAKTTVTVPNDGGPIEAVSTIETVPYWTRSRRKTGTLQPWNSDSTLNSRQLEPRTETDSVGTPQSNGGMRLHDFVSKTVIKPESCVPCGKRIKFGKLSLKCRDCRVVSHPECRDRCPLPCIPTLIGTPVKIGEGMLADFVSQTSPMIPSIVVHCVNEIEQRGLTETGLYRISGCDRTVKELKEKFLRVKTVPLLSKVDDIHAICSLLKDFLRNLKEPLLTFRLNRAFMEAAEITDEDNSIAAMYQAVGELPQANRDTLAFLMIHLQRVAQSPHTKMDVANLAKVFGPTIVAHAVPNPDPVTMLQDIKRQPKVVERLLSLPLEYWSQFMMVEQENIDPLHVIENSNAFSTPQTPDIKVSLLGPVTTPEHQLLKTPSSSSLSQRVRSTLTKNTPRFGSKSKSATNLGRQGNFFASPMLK

inhibition, inactive:
CC[C@]12c3[nH]c4ccc(Cl)cc4c3CCN1C(=O)[C@@H](CC(=O)NCc1ccco1)C[C@@H]2C(=O)N1CCN(C(=O)C2CC2)CC1 9.23%
CC12CCC(=O)N1C(C(=O)N1CCN(S(=O)(=O)c3ccccc3F)CC1)CS2 (configuration not stated) 2.86%
CCOC(=O)c1ccc2c(c1)nc(-c1ccc(F)cc1)c1nccn12 0.78%
COc1ccc(CN2CCOCCOCCOCCOCCOCC2)cc1 12.1%
CCC(=O)Nc1cccc(NC(=O)CN2CCN(c3ccccc3OC)CC2)c1 9.77%
Cc1ccc(C2(C)NC(=O)N(CC(=O)N(c3ccccc3)C3CCS(=O)(=O)C3)C2=O)cc1 (configuration not stated) -6.22%
CCN(CC)S(=O)(=O)c1cccc(C(=O)NN2Cc3ccccc3C2=N)c1 -4.56%
C=CCn1c(SCC(=O)NNC(=O)Nc2ccc(C)cc2)nnc1-c1ccccc1 1.01%
C=CCn1c(SCC(=O)Nc2ccc3c(c2)OCO3)nnc1-c1ccccc1 6.23%
CCn1c(SCC(=O)Nc2cc(C)on2)nnc1-c1cccc(C)c1 7.99%
CCn1c(SCC(=O)Nc2ccc(C)cc2)nnc1-c1ccc(O)cc1 5.22%
Cc1csc(=O)n1CCC(=O)OCC(=O)Nc1ccc(Cl)cn1 4.45%
CCOc1ccc(S(=O)(=O)N/N=C(\C)C2CCCCC2)cc1 3.81%
CCCCOc1ccc(/C=N/NC(=O)c2csc(C)c2C)cc1 16.6%
COc1cccc(-n2nnc3c(=O)n(CC(=O)N4CCC(C)CC4)cnc32)c1 11.4%
CCOc1ncccc1C(=O)OCC(=O)NCc1ccccc1 5.95%
O=C(CN1CCN(C2CCCCC2)CC1)Nc1cccc2ccccc12 15.3%
O=C(CN1CCCCC1)Nc1ccccc1-c1ccccc1 6.84%
Cc1cc(C)cc(OCC(=O)N2CCN(c3ncccn3)CC2)c1 1.56%
COc1ccc(N(C(=O)COc2cccc(C)c2)S(=O)(=O)c2ccc(C)cc2)cc1 7.24%
Cc1ccc(OC(=O)COc2ccccc2C)cc1 9.41%
Cc1ccc(OCC(=O)Oc2ccc(C(C)C)cc2)cc1 15.2%
COc1ccc(CC(=O)Oc2cc(C)ccc2C)cc1 4.1%
COc1ccc(OC(=O)COc2ccc(Cl)cc2)cc1 10.7%
Cc1cccc(OCC(=O)Oc2ccc(Cl)cc2)c1 14.7%
Cc1ccc(C(=O)C[n+]2ccc(-c3nnc4n3CCC4)cc2)cc1 -12.9%
CN(C(=O)CSc1nnc(-c2ccccc2F)n1N)C1CCCCC1 4.13%
Cc1noc(C)c1NC(=O)NCCN1CCN(Cc2ccccc2)CC1 11.3%
CCOc1ccc2[nH]c(=O)c(CN(CCN3CCCC3)C(=S)Nc3ccccc3OC)cc2c1 3.77%
C=CCc1ccccc1OCC(=O)N/N=C/c1ccc(OC(C)=O)cc1OC(C)=O -0.28%
C1=CC2=NC34CCCCC3CC3=C(CCCC3)N4C2=CC1=NC1CCCCC1 (configuration not stated) 11.1%
CCOc1ccc(NC(=O)NC2CCCc3ccccc32)cc1 (configuration not stated) 13.3%
COc1ccc(CNC2CCCc3ccccc32)cc1OC (configuration not stated) 6.79%
CCOc1ccc2[nH]c3ncccc3c(=O)c2c1 3.15%
CCOc1ccc(N=Nc2ccc(O)c3ncccc23)cc1 5.89%
COc1cc(/C=N/NC(=O)c2cc(C)oc2C)ccc1OCc1ccccc1 5.24%
COc1cc(/C=N/NC(=O)c2cc(C)oc2C)cc(OC)c1OC -1.5%
COc1ccc(/C=N/NC(=O)c2cc(C)oc2C)cc1OC 3.85%
COc1ccc(/C=N/NC(=O)c2cc(C)oc2C)cc1OCc1ccccc1 11.1%
COc1cc(/C=N/NC(=O)c2ccoc2C)cc(OC)c1O 21.6%
COc1ccc(/C=N/NC(=O)c2ccoc2C)cc1OC 6.81%
Cc1ccc(S(=O)(=O)N2CCN(C(=O)c3ccco3)CC2)c(C)c1 6.61%
CC(=O)Nc1ccc(S(=O)(=O)N2CCCC3CCCCC32)cc1 (configuration not stated) 2.55%
COCCCNC(=O)CC1C[C@H](C(=O)N2CCOCC2)[C@@]2(CCC3CCCC3)c3[nH]c4ccc(OC)cc4c3CCN2C1=O (some centres not stated) 3.79%
O=C(NC1CCN(Cc2ccc(Cl)cc2Cl)CC1)c1ccccc1 5.03%
Cn1c(C(=O)N2CCCC(Nc3ccc(F)cc3)C2)cc2ccccc21 (configuration not stated) -8.53%
O=C(O)c1cccc(S(=O)(=O)Nc2ccccc2C(=O)NCCc2ccccc2)c1 4.14%
COc1cc(C(=O)NCCc2ccc3c(c2)OCO3)cc(OC)c1OC -4.93%
COc1cc(CC(=O)NCc2ccc3c(c2)OCO3)cc(OC)c1OC 4.17%
COc1cccc(CNCc2ccc3c(c2)OCO3)c1 31.8%
Fc1cccc(CNCc2ccc3c(c2)OCO3)c1 3.78%
CC1(C)CC(=O)C=C(c2cccc(OC(=O)c3ccc(-c4ccccc4)cc3)c2)C1=O 11.9%
CCOc1ccc(NC(=O)CN2CCN(c3ccc(F)cc3)CC2)cc1S(=O)(=O)N1CCCC1 10.6%
CN(CC(O)COc1ccc(S(=O)(=O)N2CCOCC2)cc1)C1CCCCC1 (configuration not stated) 10.6%
O=C(CSc1nnnn1Cc1ccccc1)Nc1cccc(F)c1 8.78%
Nc1ccc(C(=O)C(=O)c2ccc(N)cc2)cc1 6.66%
N=C(N)c1ccc(N)cc1 10.7%
CC(NC(=O)COc1cccc(Br)c1)C(=O)O (configuration not stated) 3.37%
CCc1sc(C(=O)Nc2ccc(N3CCOCC3)cc2)cc1C 9.93%
CCOC(=O)/C(C#N)=C\C=C1C=CN(C)C=C1 10.4%
CN1C(=S)SC(N(O)C=C2C=CC(=O)C=C2)C1(C)C (configuration not stated) 24.5%
COc1ccc(C(CNC(=O)c2ccc(NS(=O)(=O)c3ccc4c(c3)OCCO4)cc2)N(C)C)cc1 (configuration not stated) -0.2%
